Source: PubChem BioAssay (Tox21)
Records with an inconclusive call do not appear. A number with no mark means an inactive call. Active and inactive are the calls of the source. Calls follow the shape of the dose curve; as a rule, active = well fitted cell-killing curve with a large enough effect in the repeat runs; inconclusive = weak or mixed curves; inactive = flat fitted curve, though single readings scatter.

Test: qHTS assay to identify small molecule antagonists of the estrogen related receptor (ERR) signaling pathway - cell viability counter screen (AID 1224818)
Details: ERR reporter cell line viability counter screen; series mostly up to 46.1 µM; viability change, negative = cytotoxic: at the top concentration
Source text: National Center for Advancing Translational Sciences [NCATS]
NIH Chemical Genomics Center [NCGC]
U.S. Environmental Protection Agency [EPA]
National Institutes of Environmental Health Sciences [NIEHS]
National Toxicology Program [NTP]
U.S. Food and Drug Administration [FDA]
Estrogen related receptors (ERRs), the first orphan nuclear receptors discovered, play an important role in the control of cellular energy metabolism. ERRs are required for high-energy production in response to the environmental challenges. ERR-alpha was also identified as an adverse marker for breast cancer progression; ERR-alpha-positive tumors have a poor prognosis. To screen and to identify environmental compounds that perturb the ERR signaling pathways could provide valuable information for potential therapeutic or preventive measures in the treatment of metabolic disease. To differentiate true ERR antagonists or agonist from cytotoxic substances, the assay is multiplexed with cell viability assay.
Tox21 Assay Protocol Summary:
The ERR cells were dispensed at 2,000 cells/5 ul/well in 1536-well white plates using a Multidrop dispenser. After the assay plates were incubated at a 37 C/5% CO2 incubator for 6 hours, 23 nL of compounds dissolved in DMSO, positive and negative controls or DMSO only was transferred to the assay plate by a pin tool. The plates were incubated at 37 C for 17.5 hours. 1 ul/well of CellTiter-Fluor reagent was added into the assay plates using a Flying Reagent Dispenser. After 30 min incubation at 37 C/5% CO2, the fluorescence intensity in the plates was measured using a ViewLux plate reader.
% is scaled to controls: 0 for no effect and ±100 for the full control effect; potency is read from the fitted curve at half-maximal effect.

Row | SMILES | viability change, negative = cytotoxic [%] | Potency
1 | CCCN1CCc2cccc3c2[C@H]1Cc1ccc(O)c(O)c1-3 | -11.8 | 
2 | O=C(NC1CN2CCC1CC2)c1cc2ccoc2cn1 (stereo not given) | 11.8 | 
3 | C[C@H](N)CN1CCc2ccc(Br)cc21 | -11.8 | 
4 | Cc1o[nH]c(=O)c1CC(N)C(=O)O (stereo not given) | 4.94 | 
5 | CP(=O)(O)C1=CCNCC1 | 4.62 | 
6 | C[C@]12Cc3cn4c(nc3C=C1CCC1C2CC[C@@]2(C)[C@H]1CC[C@@]2(O)C#N)nc1ccccc14 (stereo not given in full) | -20.5 | 
7 | NC(CCP(=O)(O)O)C(=O)O (stereo not given) | 12.1 | 
8 | Ic1ccccc1CNC1C2CCN(CC2)C1C(c1ccccc1)c1ccccc1 (stereo not given) |  | 19.6 µM (active)
9 | CN[C@@H]1C[C@@H](c2ccc(Cl)c(Cl)c2)c2ccccc21 | -8.25 | 
10 | CC(Cc1ccc(OCC(=O)O)cc1)NCC(O)c1cccc(Cl)c1 (stereo not given) | -10.1 | 
11 | CN1CC[C@@]2(C)c3cc(OC(=O)Nc4ccccc4)ccc3N(C)[C@@H]12 | 1.47 | 
12 | COc1ccc(OC)c(C(O)C(C)N)c1 (stereo not given) | 8.21 | 
13 | NC(Cc1cc(O)c(O)cc1O)C(=O)O (stereo not given) | 6.25 | 
14 | CCCN(CCC)[C@H]1CCc2c(F)ccc(O)c2C1 | -3.31 | 
15 | NCCc1c[nH]c2ccccc12 | 5.34 | 
16 | NCCCP(=O)(O)O | 2.71 | 
17 | C[C@@H]1O[C@H](C[N+](C)(C)C)C[C@H]1O | 9.89 | 
18 | CCN(CC)c1ncnc2c1ncn2[C@@H]1O[C@H](COP(=O)(O)OP(=O)(O)C(Br)(Br)P(=O)(O)O)[C@@H](O)[C@H]1O | 4.38 | 
19 | CC(C)NP(=O)(NC(C)C)OP(=O)(NC(C)C)NC(C)C | 8.16 | 
20 | S=C(NC1CCCCC1)N1CCC(c2cnc[nH]2)CC1 | -12.1 | 

Row | SMILES | viability change, negative = cytotoxic [%] | Potency
21 | CCCn1c(=O)c2[nH]c(C3CCCC3)nc2n(CCCOC(=O)c2ccc(S(=O)(=O)F)cc2)c1=O | -5.56 | 
22 | CC(N)[C@H](O)c1ccc(O)c(O)c1 (stereo not given in full) | -4.56 | 
23 | OCc1cnc[nH]1 | 5.93 | 
24 | CCN1C[C@@]2(COC)C3[C@@H](OC)C4[C@H]1C3([C@@H]1C[C@@]3(O)[C@H](OC(=O)c5ccccc5)[C@@H]1[C@]4(OC(C)=O)[C@@H](O)[C@@H]3OC)[C@H](OC)C[C@H]2O | 9.38 | 
25 | O=C(N[C@H]1CN2CCC1CC2)c1ccc(Cl)cc1 | -7.59 | 
26 | C[C@@H](N)Cc1cnc[nH]1 | 10.2 | 
27 | O=[N+]([O-])c1ccc2nc(N3CCNCC3)ccc2c1 | -22.1 | 
28 | Cc1sc2ccccc2c1CC1=NCCN1 | 5.92 | 
29 | Cn1cnc(CCN)c1 | 4.06 | 
30 | C[N+]1(C)CCC(OC(=O)C(c2ccccc2)c2ccccc2)CC1 | 13.6 | 
31 | CC(C)[C@H]1CN[C@H](C(=O)O)[C@H]1CC(=O)O | 5.82 | 
32 | CN1C2CCC1CC(OC(=O)c1cc(Cl)cc(Cl)c1)C2 (stereo not given) | -2.56 | 
33 | CC12NC(Cc3ccccc31)c1ccccc12 (stereo not given) | 10.1 | 
34 | Nc1ncnc2c1ncn2[C@@H]1O[C@H](COP(=O)(O)CP(=O)(O)OP(=O)(O)O)C(O)[C@H]1O (stereo not given in full) | -3.77 | 
35 | CCCC[N+]1(C)C2CC(OC(=O)[C@H](CO)c3ccccc3)CC1C1OC12 (stereo not given in full) | -5.36 | 
36 | Cc1nccc2c1[nH]c1ccccc12 | 2.45 | 
37 | CCS(=O)(=O)Nc1cccc(C(=C2CCCCC2)c2cnc[nH]2)c1 | -13.3 | 
38 | CCn1cc(C(=O)O)c(=O)c2ccc(C)nc21 | 14.1 | 
39 | NC(=O)c1cc(N2CC2)c([N+](=O)[O-])cc1[N+](=O)[O-] | -2.26 | 
40 | O=C1CC[C@@]2(O)C3Cc4ccc(O)c5c4C2(CCN3CC2CC2)[C@H]1O5 (stereo not given in full) | 4.5 | 
